# According to PubChem BioAssay (NCATS):
# Results filed as inconclusive are left out. Some of the results follow. Entries that show only a call come without a potency. Activity calls are given as the source filed them. Unless noted, calls come from the whole dose curve.
# Legend:
# [1] = qHTS for Inhibitors of WRN Helicase: Thiazole Orange DNA Binding Counterscreen (AID 720499; active = well fitted curve in the direction sought with a large enough effect; an effect the other way counts as inactive or inconclusive;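 note: drop in dye fluorescence marks compound binding to DNA; nearly all actives have a fitted effect of over 60% in size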)
# Outline: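 Readout: ThO fluorescence, ex 480 nm/em 530 nm. Mix: 50 nM unlabeled DNA, 100 nM ThO. Compounds pintooled in, 15 min RT before reading.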
# [2] = molecular target: DNA polymerase kappa (Homo sapiens) (UniProt Q9UBT6); assay: qHTS for Inhibitors of Polymerase Kappa: Confirmatory Assay for Cherry-picked Compounds (AID 720501; active = well fitted curve in the direction sought with a large enough effect; an effect the other way counts as inactive or inconclusive; note: potency is the fitted concentration of half-maximal effect); details: purified Pol-kappa, fluorescent strand-displacement substrate
# Chain of DNA polymerase kappa (Homo sapiens) (Q9UBT6 whole entry, looked up): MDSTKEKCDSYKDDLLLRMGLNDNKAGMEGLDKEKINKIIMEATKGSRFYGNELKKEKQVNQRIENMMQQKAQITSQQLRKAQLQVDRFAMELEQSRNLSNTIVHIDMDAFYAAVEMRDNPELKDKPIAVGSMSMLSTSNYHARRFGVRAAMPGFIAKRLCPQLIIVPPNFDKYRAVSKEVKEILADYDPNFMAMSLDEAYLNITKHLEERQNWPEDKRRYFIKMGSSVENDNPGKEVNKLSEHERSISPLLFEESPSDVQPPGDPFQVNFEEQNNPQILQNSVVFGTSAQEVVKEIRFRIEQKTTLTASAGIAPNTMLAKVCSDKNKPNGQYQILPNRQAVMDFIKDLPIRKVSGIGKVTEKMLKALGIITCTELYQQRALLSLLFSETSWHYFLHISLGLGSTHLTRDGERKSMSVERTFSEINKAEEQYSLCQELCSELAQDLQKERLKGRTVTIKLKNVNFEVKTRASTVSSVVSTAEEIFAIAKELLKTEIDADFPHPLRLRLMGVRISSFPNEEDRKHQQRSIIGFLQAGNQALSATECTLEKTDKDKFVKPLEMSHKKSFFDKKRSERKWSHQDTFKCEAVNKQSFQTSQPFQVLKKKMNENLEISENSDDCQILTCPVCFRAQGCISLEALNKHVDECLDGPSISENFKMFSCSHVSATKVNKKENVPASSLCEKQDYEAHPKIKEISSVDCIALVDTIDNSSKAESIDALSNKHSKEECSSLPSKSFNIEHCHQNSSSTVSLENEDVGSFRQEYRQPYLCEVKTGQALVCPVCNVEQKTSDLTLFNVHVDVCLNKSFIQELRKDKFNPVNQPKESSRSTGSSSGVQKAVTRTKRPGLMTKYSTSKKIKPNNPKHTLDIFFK
# Outline: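 10 nM human Pol-kappa was preincubated with compound 15 min at room temperature, then 50 nM (final) primer/template substrate with TAMRA-labeled reporter strand and BHQ-2-labeled template added. Fluorescence (Ex 525, Em 598 nm) read at 0 and 10 min.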
# [3] = molecular target: RecQ-like DNA helicase BLM (Homo sapiens) (UniProt P54132); assay: qHTS for Inhibitors of WRN Helicase: BLM Helicase Counterscreen for WRN Inhibitors (AID 720503; active = well fitted curve in the direction sought with a large enough effect; an effect the other way counts as inactive or inconclusive; note: potency is the fitted concentration of half-maximal effect; nearly all actives have a fitted effect of over 60% in size); details: Recombinant BLM helicase DNA unwinding, red fluorescence
# Chain of RecQ-like DNA helicase BLM (Homo sapiens) (P54132 whole entry, looked up): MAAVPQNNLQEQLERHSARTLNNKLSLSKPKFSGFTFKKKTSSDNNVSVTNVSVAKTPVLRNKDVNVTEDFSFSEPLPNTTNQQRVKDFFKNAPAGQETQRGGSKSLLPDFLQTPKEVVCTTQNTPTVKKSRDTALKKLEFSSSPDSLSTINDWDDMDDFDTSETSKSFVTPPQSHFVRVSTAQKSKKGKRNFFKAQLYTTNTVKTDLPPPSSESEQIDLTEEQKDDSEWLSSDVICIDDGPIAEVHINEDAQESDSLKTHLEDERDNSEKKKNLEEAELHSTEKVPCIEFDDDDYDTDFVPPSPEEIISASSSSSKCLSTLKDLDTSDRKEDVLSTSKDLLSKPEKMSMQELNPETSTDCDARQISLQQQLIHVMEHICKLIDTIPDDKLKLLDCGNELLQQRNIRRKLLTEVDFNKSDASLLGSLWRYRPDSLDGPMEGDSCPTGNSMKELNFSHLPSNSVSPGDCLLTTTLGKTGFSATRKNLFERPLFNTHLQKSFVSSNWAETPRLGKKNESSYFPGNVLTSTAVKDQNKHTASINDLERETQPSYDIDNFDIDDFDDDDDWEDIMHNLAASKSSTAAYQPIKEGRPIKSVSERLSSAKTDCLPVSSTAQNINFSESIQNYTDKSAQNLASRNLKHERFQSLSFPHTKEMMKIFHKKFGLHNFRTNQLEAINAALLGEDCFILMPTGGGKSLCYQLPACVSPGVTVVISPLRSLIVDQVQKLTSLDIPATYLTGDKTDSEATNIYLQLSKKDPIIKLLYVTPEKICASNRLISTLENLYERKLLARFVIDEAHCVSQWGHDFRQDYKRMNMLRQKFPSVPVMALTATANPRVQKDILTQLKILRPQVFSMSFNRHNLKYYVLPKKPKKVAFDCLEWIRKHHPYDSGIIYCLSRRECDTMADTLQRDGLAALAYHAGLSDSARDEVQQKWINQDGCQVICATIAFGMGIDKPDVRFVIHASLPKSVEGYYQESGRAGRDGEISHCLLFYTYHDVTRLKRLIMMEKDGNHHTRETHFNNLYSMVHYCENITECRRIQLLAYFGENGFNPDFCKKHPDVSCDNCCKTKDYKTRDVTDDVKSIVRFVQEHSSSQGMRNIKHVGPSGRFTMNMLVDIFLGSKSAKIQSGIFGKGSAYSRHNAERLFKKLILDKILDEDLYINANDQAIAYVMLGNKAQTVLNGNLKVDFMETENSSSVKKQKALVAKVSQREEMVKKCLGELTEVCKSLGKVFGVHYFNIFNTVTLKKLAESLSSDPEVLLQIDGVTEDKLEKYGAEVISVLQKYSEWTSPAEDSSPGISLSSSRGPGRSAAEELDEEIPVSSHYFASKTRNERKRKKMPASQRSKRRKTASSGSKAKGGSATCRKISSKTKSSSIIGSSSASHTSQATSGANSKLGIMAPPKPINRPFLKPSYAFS
# Outline: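 Steps: compounds added to 1 nM BLM in pH 8.0 Tris buffer with 2 mM MgCl2; 15 min room-temperature incubation; substrates added (100 nM DNA, 2 mM ATP final); discontinuous kinetic fluorescence measurement, reads spaced 15 min.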
# [4] = molecular target: Androgen receptor (Homo sapiens) (UniProt P10275); assay: qHTS assay for small molecule agonists of androgen receptor signaling (AID 588515; active = well fitted curve in the direction sought with a large enough effect in the signal ratio, with a control signal flat; the % refers to the signal ratio); details: AR-UAS-bla HEK293, beta-lactamase ratio, agonist 16 h; stronger effect = higher value
# Chain of Androgen receptor (Homo sapiens) (P10275 whole entry, looked up): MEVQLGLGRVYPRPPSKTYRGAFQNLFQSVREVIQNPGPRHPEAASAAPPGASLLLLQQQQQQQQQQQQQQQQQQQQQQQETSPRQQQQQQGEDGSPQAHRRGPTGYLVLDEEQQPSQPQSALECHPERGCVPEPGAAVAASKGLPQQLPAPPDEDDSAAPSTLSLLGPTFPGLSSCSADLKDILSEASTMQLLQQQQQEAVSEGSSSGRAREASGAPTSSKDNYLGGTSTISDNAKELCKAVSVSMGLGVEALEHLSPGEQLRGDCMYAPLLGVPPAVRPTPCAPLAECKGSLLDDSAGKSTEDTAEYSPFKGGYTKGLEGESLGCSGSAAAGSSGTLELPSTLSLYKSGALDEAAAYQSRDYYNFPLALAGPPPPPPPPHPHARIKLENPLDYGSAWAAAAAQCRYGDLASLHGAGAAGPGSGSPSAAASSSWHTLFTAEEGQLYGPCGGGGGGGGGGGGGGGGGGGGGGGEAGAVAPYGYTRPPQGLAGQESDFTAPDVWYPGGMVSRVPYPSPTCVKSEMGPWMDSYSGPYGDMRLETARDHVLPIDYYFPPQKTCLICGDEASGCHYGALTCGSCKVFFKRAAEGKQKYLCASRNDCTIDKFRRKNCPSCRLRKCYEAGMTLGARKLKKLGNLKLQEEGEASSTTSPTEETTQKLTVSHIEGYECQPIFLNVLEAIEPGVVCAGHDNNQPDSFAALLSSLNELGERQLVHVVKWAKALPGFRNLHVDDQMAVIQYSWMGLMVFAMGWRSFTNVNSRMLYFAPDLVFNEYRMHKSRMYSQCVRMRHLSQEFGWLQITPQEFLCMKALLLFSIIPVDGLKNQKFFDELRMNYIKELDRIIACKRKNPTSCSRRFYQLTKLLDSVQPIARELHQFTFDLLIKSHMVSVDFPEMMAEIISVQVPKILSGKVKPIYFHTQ
# Outline: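 EC50 and efficacy came from Hill fits of titrations (up to 92 uM) normalized to 30 nM R1881 as 100% and DMSO as 0%. Compound exposure was 16 h at 37 C on AR-UAS-bla HEK293 cells, with a 405/460/530 nm CCF4 fluorescence read.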
# [5] = molecular target: Androgen receptor (Homo sapiens) (UniProt P10275); assay: qHTS assay for small molecule antagonists of androgen receptor signaling (AID 588516; active = well fitted curve in the direction sought with a large enough effect in the signal ratio, with a control signal flat, not every such curve was filed as active; the % refers to the signal ratio)
# Outline: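 Antagonist mode: inhibition of R1881-stimulated (10 nM final) bla reporter in GeneBLAzer AR HEK 293 cells, 16 h at 37C, compounds titrated. IC50 and efficacy from Hill-equation fits of 405/460–530 nm FRET ratios.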
# [6] = molecular target: Bile acid receptor (Homo sapiens) (UniProt Q96RI1); assay: qHTS assay for small molecule antagonists of farnesoid X receptor signaling (AID 588526)
# Chain of Bile acid receptor (Homo sapiens) (Q96RI1 whole entry, looked up): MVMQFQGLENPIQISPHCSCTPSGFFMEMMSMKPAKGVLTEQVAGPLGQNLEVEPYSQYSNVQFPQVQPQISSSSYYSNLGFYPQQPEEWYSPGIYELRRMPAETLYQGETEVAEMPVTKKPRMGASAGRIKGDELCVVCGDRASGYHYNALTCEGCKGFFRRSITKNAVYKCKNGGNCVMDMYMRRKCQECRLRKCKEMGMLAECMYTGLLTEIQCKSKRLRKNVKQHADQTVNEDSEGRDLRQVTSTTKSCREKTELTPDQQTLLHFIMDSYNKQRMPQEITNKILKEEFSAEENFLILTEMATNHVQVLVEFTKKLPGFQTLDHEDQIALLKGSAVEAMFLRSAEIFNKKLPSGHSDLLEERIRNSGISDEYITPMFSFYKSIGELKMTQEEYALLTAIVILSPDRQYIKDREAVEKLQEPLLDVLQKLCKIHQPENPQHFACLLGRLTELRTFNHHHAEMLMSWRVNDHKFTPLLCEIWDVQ
# Outline: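 Antagonist mode: titrated compounds tested against chenodeoxycholic acid stimulation (normalized to 50 uM CDCA and DMSO) in GeneBLAzer HEK293T cells for 16 h. Beta-lactamase read by CCF4 fluorescence; IC50 from Hill fits.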
# [7] = qHTS assay for small molecule antagonists of peroxisome proliferator-activated receptor delta signaling (AID 588535; active = well fitted inhibition curve with a large enough effect in the signal ratio, with a control signal flat, not every such curve was filed as active; the % refers to the signal ratio;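 for max response: cells co-treated with a PPAR-delta agonist as stimulator during compound exposure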); details: HEK293T PPARd-UAS-bla, beta-lactamase FRET ratio, 18 h; 460 nm channel
# Outline: (§1)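 Cells were seeded at 4000 per well in assay medium containing 2% charcoal/dextran FBS and held 5 hrs at 37 C. Compounds were then added for 18 hrs. CCF4 substrate was applied for 2 hrs at room temperature before fluorescence reading.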
# [8] = molecular target: Peroxisome proliferator-activated receptor delta (Homo sapiens) (UniProt Q03181); assay: as above
# Outline: as §1
# [9] = molecular target: Peroxisome proliferator-activated receptor gamma (Homo sapiens) (UniProt P37231); assay: qHTS assay for small molecule agonists of peroxisome proliferator-activated receptor gamma signaling (AID 588536; active = well fitted curve in the direction sought with a large enough effect in the signal ratio, with a control signal flat, not every such curve was filed as active; the % refers to the signal ratio)
# Outline: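 HEK293 UAS-bla reporter line, 1% charcoal/dextran FBS; titration, 16 h, 37 C; CCF4 loading 2 h RT; fluorescence 460/530 nm. Normalized to rosiglitazone 2 uM = 100%, DMSO = 0%.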
# [10] = molecular target: Vitamin D3 receptor (Homo sapiens) (UniProt P11473); assay: qHTS assay for small molecule antagonists of vitamin D receptor signaling (AID 588541);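 note: receptor activated by calcitriol during compound treatment; series mostly up to about 77 µM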
# Chain of Vitamin D3 receptor (Homo sapiens) (P11473 whole entry, looked up): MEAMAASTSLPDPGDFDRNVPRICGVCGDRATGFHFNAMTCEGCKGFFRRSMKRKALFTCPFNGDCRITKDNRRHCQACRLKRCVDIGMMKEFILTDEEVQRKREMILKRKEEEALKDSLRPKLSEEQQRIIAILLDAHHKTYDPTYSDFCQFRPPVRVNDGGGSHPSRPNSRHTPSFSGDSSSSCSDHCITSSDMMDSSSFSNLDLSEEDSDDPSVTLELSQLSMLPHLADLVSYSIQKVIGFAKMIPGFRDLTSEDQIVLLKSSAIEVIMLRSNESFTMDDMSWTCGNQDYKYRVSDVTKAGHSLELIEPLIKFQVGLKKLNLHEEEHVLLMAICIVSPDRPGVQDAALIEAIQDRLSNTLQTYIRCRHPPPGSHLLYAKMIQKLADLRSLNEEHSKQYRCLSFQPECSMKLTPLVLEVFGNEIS
# Outline: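 VDR-UAS-bla HEK293T cells in 2% charcoal-stripped FBS were stimulated with 1-alpha,25-dihydroxyvitamin D3 (3 nM final) plus compound for 16 h at 37 C. The beta-lactamase CCF4 readout was normalized to 50 nM agonist and DMSO, and Hill fits gave IC50.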
# [11] = molecular target: Vitamin D3 receptor (Homo sapiens) (UniProt P11473); assay: qHTS assay for small molecule agonists of vitamin D receptor signaling (AID 588543)
# Outline: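 Agonist-mode beta-lactamase reporter: HEK293T VDR-UAS-bla cells in charcoal-stripped 2% FBS, compound series 16 h 37 C, CCF4 2 h RT. EC50 from Hill fit, scaled against DMSO and 50 nM calcitriol control.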
# [12] = qHTS assay for small molecule agonists of retinoid X receptor alpha signaling (AID 588544); details: HEK293T RXRa-UAS-bla, beta-lactamase reporter, 18 h; 530 nm emission
# [13] = molecular target: Retinoic acid receptor RXR-alpha (Homo sapiens) (UniProt P19793); assay: as above
# Chain of Retinoic acid receptor RXR-alpha (Homo sapiens) (P19793 whole entry, looked up): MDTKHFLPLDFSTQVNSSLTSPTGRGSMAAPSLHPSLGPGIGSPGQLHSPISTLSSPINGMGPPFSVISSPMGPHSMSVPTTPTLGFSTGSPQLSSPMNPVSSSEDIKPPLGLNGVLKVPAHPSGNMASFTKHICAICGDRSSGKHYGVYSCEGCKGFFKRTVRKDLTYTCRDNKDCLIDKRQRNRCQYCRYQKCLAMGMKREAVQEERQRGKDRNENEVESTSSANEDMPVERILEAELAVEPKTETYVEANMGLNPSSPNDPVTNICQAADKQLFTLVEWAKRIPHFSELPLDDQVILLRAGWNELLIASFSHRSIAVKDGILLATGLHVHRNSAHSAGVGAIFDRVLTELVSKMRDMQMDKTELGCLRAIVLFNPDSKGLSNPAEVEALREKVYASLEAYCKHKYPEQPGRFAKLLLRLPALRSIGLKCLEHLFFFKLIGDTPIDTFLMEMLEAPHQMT
# [14] = molecular target: Thyroid hormone receptor beta (Homo sapiens) (UniProt P10828); assay: qHTS assay for small molecule agonists of thyroid hormone receptor beta signaling (AID 588545)
# Chain of Thyroid hormone receptor beta (Homo sapiens) (P10828 whole entry, looked up): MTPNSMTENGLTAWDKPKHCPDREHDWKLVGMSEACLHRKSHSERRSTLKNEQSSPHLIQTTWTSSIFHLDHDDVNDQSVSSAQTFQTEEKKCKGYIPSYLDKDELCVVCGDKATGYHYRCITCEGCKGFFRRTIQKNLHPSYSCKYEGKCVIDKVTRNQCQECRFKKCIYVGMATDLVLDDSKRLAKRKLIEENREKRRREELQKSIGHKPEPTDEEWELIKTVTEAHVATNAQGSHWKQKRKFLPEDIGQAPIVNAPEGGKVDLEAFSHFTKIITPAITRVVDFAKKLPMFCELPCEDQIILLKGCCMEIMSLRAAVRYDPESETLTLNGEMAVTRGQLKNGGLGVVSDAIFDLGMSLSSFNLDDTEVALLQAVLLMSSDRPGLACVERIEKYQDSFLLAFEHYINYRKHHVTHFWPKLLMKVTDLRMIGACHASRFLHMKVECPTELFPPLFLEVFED
# Outline: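 Agonist-mode beta-lactamase reporter assay, HEK 293 cells, 2% charcoal/dextran FBS; cells plated 4 hrs, compound 18 hrs at 37 C, CCF4 2 hrs RT. Normalized to 10 nM T3 (100%) and DMSO (0%); Hill fit gives EC50, efficacy.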
# [15] = qHTS assay for small molecule antagonists of retinoid X receptor alpha signaling (AID 588546); details: HEK293T RXRa-UAS-bla, beta-lactamase ratio, antagonist mode; measured here: W530 green channel, cytotoxicity proxy;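 note: cells stimulated with 9-cis-retinoic acid as agonist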
# Outline: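 Beta-lactamase reporter inhibition, read as CCF4 fluorescence ratio (ex 405, em 460/530 nm) after 2 h at RT. HEK293T UAS-bla cells, 2500/well, were stimulated with 9-cis-RA at 500 or 100 nM final alongside test compound for 18 h at 37 C.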
# [16] = molecular target: Thyroid hormone receptor beta (Homo sapiens) (UniProt P10828); assay: qHTS assay for small molecule antagonists of thyroid hormone receptor beta signaling (AID 588547; active = well fitted inhibition curve with a large enough effect in the signal ratio, with a control signal flat, not every such curve was filed as active; the % refers to the signal ratio;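 note: cells stimulated with 0.4 nM T3 agonist during compound exposure; series mostly up to about 77 µM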); details: TR-UAS-bla HEK293, beta-lactamase ratio, antagonist mode, 18 h
# Outline: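 TR-UAS-bla GripTite HEK293 cells in 2% charcoal/dextran FBS medium; compounds 0.59 nM to 92 uM with T3 at 0.4nM final, 18 h at 37 C. Beta-lactamase read by CCF4 fluorescence (460/530 nm); Hill fits gave IC50 and efficacy.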
# [17] = qHTS assay for small molecule agonists of the antioxidant response element (ARE) signaling pathway (AID 651741; active = well fitted activation curve with a large enough effect in the signal ratio; the % refers to the signal ratio)
# Outline: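 HepG2 ARE-bla cells plated at 2,000 cells/well and incubated 5 h at 37 C/5% CO2 received 23 nL compound in DMSO. After 16 h at 37 C, LiveBLAzer B/G FRET substrate was applied for 2 h at room temperature and fluorescence read.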
# [18] = qHTS assay for small molecule activators of the nuclear factor-kappa B (NF-kB) signaling pathway (AID 651749; active = well fitted activation curve with a large enough effect in the signal ratio; the % refers to the signal ratio; note: series mostly up to about 77 µM); details: NF-kB-bla ME-180 cells, beta-lactamase FRET ratio, 16 h; stronger effect = higher value
# Outline: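 Incubation lasted 16 hr at 37C in 5% CO2 after 23 nL compound addition to ME-180 NF-kB-bla cells. Activation appears as beta-lactamase-mediated FRET loss.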
# [19] = qHTS assay for environmental chemicals that activate the Aryl hydrocarbon Receptor (AhR) signaling pathway (AID 651777; active = well fitted curve in the direction sought with a large enough effect; an effect the other way counts as inactive or inconclusive; note: nearly all actives have a fitted effect of over 15% in size); details: 1A2-DRE human hepatoma cells, luciferase, 24 h; activation: stronger effect = higher value
# Outline: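 AhR activation is scored as a rise in luciferase from a stable DRE–CYP1A2 promoter construct in human hepatoma cells. Treatment lasts 24 hr at 37 C; detection uses One-Glo after 30 min at room temperature.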
# [20] = molecular target: Nuclear receptor subfamily 1 group I member 2 (Rattus norvegicus) (UniProt Q9R1A7); assay: qHTS assay for small molecule activators of the rat pregnane X receptor (rPXR) signaling pathway (AID 651751; call rule not given here); details: rPXR reporter cells, luciferase (One-Glo), 24 h
SMILES,outcome [1],Potency [2],Potency [3],activation [4],outcome [5],Potency [6],max response [7],outcome [8],outcome [9],Potency [10],outcome [11],max response [12],outcome [13],outcome [14],max response [15],activity change % (negative = inhibition) [16],Potency [17],activation [18],activation [19],max response [20]
COc1ccc(-c2nc3c(c(SCC(=O)Nc4ccc(C(=O)O)cc4)n2)Cc2ccccc2O3)cc1,inactive,2.67 µM (active),3.04 µM (active),,,,,,,,,,,,,,,,,
CC1CCC(C(C)C)C(O)C1 (stereo not given),,,,13.2% (inactive),inactive,inactive,8.18%,inactive,inactive,inactive,inactive,-16.3%,inactive,inactive,-12.2%,-1.02% (inactive),inactive,-2.43% (inactive),-1.72% (inactive),-4.79% (inactive)
